The campaign covered roughly 310,000 compounds. About 14,000 (4.5%) showed an effect of 50% or more. The effect is printed as a negative number. Only a selection was taken, and strong results are over-represented in it overall.
biological target: human ether-à-go-go-related gene (hERG) potassium channel (human, UniProt Q12809); test: primary screen, population patch clamp on CHO cells stably expressing hERG; higher = less effect of the substance
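Also: peak tail current of the secondary pulse compared with the same well before compound.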

Sequence of human ether-à-go-go-related gene (hERG) potassium channel (Q12809 whole entry, looked up): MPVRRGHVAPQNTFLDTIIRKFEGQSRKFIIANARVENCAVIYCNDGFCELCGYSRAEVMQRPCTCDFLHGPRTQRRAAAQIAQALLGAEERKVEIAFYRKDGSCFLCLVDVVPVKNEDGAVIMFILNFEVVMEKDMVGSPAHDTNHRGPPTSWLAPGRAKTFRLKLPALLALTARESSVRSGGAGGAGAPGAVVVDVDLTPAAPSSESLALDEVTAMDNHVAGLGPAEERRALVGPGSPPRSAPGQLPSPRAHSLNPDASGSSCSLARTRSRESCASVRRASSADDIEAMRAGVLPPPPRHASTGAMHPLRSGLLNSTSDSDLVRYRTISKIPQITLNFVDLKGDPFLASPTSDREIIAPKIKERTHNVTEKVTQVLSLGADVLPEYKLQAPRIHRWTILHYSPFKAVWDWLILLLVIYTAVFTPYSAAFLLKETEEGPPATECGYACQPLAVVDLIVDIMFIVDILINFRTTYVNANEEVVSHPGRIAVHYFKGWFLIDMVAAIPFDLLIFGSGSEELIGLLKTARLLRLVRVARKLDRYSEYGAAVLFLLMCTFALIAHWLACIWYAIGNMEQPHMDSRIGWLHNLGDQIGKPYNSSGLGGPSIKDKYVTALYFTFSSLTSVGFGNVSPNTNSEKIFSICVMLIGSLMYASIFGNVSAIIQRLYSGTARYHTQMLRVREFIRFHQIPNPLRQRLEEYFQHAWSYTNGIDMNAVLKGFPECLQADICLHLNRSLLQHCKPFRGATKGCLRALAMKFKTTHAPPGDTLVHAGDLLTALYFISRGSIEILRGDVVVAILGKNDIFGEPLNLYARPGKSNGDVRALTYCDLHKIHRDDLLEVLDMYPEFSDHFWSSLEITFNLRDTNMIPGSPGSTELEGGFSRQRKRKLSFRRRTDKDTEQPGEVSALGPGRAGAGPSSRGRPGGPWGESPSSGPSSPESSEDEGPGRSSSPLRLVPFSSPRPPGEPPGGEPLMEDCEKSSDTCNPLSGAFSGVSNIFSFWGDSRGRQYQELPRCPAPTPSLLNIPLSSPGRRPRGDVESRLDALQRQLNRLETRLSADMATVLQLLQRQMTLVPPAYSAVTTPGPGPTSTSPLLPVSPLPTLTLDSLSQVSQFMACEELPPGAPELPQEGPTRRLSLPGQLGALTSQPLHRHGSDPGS

Compound | hERG current change (%, negative = inhibition) at 10uM
O=C(Nc1ccc(-c2nc3ccccc3s2)cc1)C1=COCCO1 | 22.2%
CN(C)CCCN(C(=O)c1ccc2c(c1)CCCC2)c1nc2ccc(F)cc2s1.Cl | -66.9%
O=C(Nc1ccc(N2CCN(C(=O)c3ccccc3)CC2)cc1)c1ccc(Br)o1 | -75.9%
CC(=O)NC(CC(=O)O)c1ccc([N+](=O)[O-])cc1 (centres unmarked) | 10.6%
COc1ccc(C(c2sc3nc(C)nn3c2O)N2CCN(Cc3ccccc3)CC2)cc1OC (centres unmarked) | -18.3%
O=C(N/N=C\c1cc([N+](=O)[O-])ccc1N1CCCC1)c1ccccn1 | -3.3%
COc1ccc(C(=O)NC(Cc2c[nH]c3ccccc23)C(=O)O)cc1 (centres unmarked) | 12.4%
CCc1ccccc1NC(=O)c1ccc(CN2CCC(Cc3ccccc3)CC2)cc1 | -50.8%
O=C1CCC(=O)N1OCCCOc1ccccc1 | -2.09%
C=CCNc1cnn(-c2ccc(C)cc2)c(=O)c1Sc1ccc(C)cc1 | -79.4%
O=C(N/N=C/c1ccc(F)cc1)c1cccc(NC(=O)c2ccc(F)cc2)c1 | -4.54%
COc1ccc(CCN(C)C2CCCN(S(=O)(=O)N(C)C)C2)cc1OC (centres unmarked) | -8.26%
CC(Sc1nnc(CN2CCCC2)n1Cc1ccccc1)C(=O)Nc1ccc(F)cc1 (centres unmarked) | -61.4%
CCOc1ccc(C(Nc2ccc(C)cc2)P2(=O)OCC(C)(C)CO2)cc1 (centres unmarked) | 4.67%
Cc1ccccc1C1c2[nH]c3ccccc3c2CCN1C(=O)c1ccc(=O)n(C)n1 (centres unmarked) | -10.6%
O=C(N/N=C/c1ccccn1)C(O)c1ccccc1 (centres unmarked) | 9.82%
COc1cc(OC)cc(C(=O)N/N=C/c2ccc(OC)c(COc3ccc(F)cc3)c2)c1 | 6.62%
COCCCNC(=O)c1cc2c(-c3ccc(Cl)cc3)nn(C)c2s1 | -3.72%
CN1CCC(=C(c2ccccc2)c2ccc(Br)cc2)CC1.Cl | -68.3%
CS(=O)(=O)N1CCc2cc(S(=O)(=O)N3CCCCC3)ccc21 | -14.8%
Cc1c(Cl)cccc1NC(=O)CSc1sc2c(O)cc(=O)[nH]c2c1C#N | -2.45%

Compound | hERG current change (%, negative = inhibition) at 10uM
CCOc1ccc(C2c3[nH]c4ccccc4c3CCN2C(=O)Cn2cncn2)cc1 (centres unmarked) | -15%
Cc1ccc(C(=O)N2CCN(c3ccc(C(F)(F)F)cn3)CC2)cc1 | -0.62%
Cc1cccc(NC(=O)c2nc[nH]c2C(=O)NCC(=O)OCc2ccccc2)c1 | 9.54%
COC(=O)Nc1ccc(S(=O)(=O)N2CCCc3ccccc32)cc1 | 8.63%
N#Cc1ccccc1NC(=O)CSc1nnc(-c2ccccc2)n1-c1ccccc1 | 2.09%
Cc1nn(-c2ccccc2)c(C)c1-c1cc(C(=O)N/N=C/c2cccnc2)[nH]n1 | -18.7%
C/C=C/c1ccc(OCC(=O)Nc2cc(OC)c(OC)c(OC)c2)c(OC)c1 | -3.16%
Cc1cc(C)cc(C(=O)N2CCC(CCC(=O)NC3CC3)CC2)c1 | -2.09%
CC(C)/C=C1\CCc2c([nH]c3ccccc23)C1=O | 9.91%
CCCCn1c(SC(C)C(=O)NCC2CCCO2)nc2cc(C(=O)OC)ccc2c1=O (centres unmarked) | -44.9%
Cc1ccccc1NC(=O)CSc1nnc(-c2ccccc2)n1-c1ccccc1 | -51.4%
CCOc1ccccc1NC(=O)Cc1cccs1 | 3.18%
COC(=O)C1(C)CC1(c1ccccc1)c1ccccc1 (centres unmarked) | -3.98%
Cc1ccc(-c2nnc(N3CCCCC3)c3ccccc23)cc1 | -11.2%
O=c1ccc(-c2nc3cc(Cl)ccc3n2Cc2ccccc2)c[nH]1 | -73.9%
O=C(CSc1ccc2nnc(-c3ccccn3)n2n1)Nc1nccs1 | -27.6%
CCOc1ccc(-n2c(SCc3nc(-c4ccc(C)cc4)no3)nnc2-c2ccncc2)cc1 | -73.2%
COC(=O)c1c(NC(=O)C2CCCCC2)sc2c1CCN(C(C)C)C2.Cl | -16.5%
CCn1cc(CN2CCC(C(=O)Nc3cccc(-c4cccc(Cl)c4)c3)CC2)c(C)n1 | -78.9%
COc1ccc(C(=O)N2CCC(N3CCN(c4ccccc4)CC3)CC2)cc1.O=C(O)C(=O)O | -57.6%
O=C(NCCCn1ccnc1)/C(=C/c1cccs1)NC(=O)c1ccco1 | -50.8%

Compound | hERG current change (%, negative = inhibition) at 10uM
Fc1cccc(Cc2noc(CN3CCC(c4ccncc4)CC3)n2)c1 | -21.4%
CC(C)(C)c1ccc(C(=O)Cn2cnnc2C#N)cc1 | 3.7%
CCCCCCn1cc(C(=O)O)c(=O)c2ccccc21 | -75.8%
COc1ccc(N2CCN(CCCNC(=O)C3(S(=O)(=O)c4ccc(Cl)cc4)CC3)CC2)cc1 | -61.5%
Cc1cc(/C=N/NC(=O)c2ccc(O)cc2)c(C)n1C1CC1 | 20.4%
N#Cc1ccccc1N1CCN(C(=O)c2ccc(NC(=O)c3ccc(Br)o3)cc2)CC1 | -18.9%
CCCCP(=O)(CCCC)Cc1ccccc1O | 13.9%
CN(C)CCCN(C(=O)c1ccc2c(c1)OCCO2)c1nc2cc3c(cc2s1)OCO3.Cl | -56%
COc1ccc(N2CCC(CNC(=O)Nc3ccc(Cl)cc3)C2)cc1 (centres unmarked) | 11.5%
Cc1ccc(NC(=O)Cn2nnc(C(=O)NCc3ccco3)c2N)c(C)c1 | 3.23%
CCOC(=O)N1CCN(C(=O)CN(C2CCCCC2)S(=O)(=O)c2ccc(F)cc2)CC1 | -25.3%
O=S(=O)(Nc1cccc2c1CCCC2)c1ccc(Cl)cc1 | -9.87%
Cl.c1ccc(Nc2nc(NCc3ccco3)c3ccccc3n2)cc1 | -71%
CCOc1c2ccc(C(=O)NCc3ccc4c(c3)OCO4)cc2nn1C | 17.6%
COc1cc(C(=S)N2CCOCC2)ccc1OS(=O)(=O)c1ccccc1[N+](=O)[O-] | -1.24%
COc1ccc(OCCOc2ccc(/C=C3\C(=N)N4N=C(C)SC4=NC3=O)cc2)cc1 | 6.54%
CN(C)CCCN(C(=O)c1ccc(S(=O)(=O)N(C)Cc2ccccc2)cc1)c1nc2c(F)cccc2s1.Cl | -38.2%
NC(=O)NCCN1CCN(c2ncc(C(F)(F)F)cc2Cl)CC1 | -33.7%
O=C(COC(=O)c1ccc(F)cc1F)NC1CC1 | 23%
O=C(Nc1ccc2nn(-c3ccccc3)nc2c1)c1ccc(Br)o1 | 7.88%
CCN(Cc1ccccc1)S(=O)(=O)c1ccc(C(=O)N(CCCN(C)C)c2nc3cc4c(cc3s2)OCCO4)cc1.Cl | -27.5%

Compound | hERG current change (%, negative = inhibition) at 10uM
COC(=O)c1c(NC(=O)c2ccco2)sc2c1CCN(C(C)=O)C2 | -2.22%
Br.CN(CC(O)C[NH+]1CCOCC1)S(=O)(=O)[O-] (centres unmarked) | 17%
CCOC(=O)c1c(NC(=O)C2CCCCC2)sc2c1CCN(CC)C2.Cl | -51.7%
COc1ccc(-c2oc3ncn(Cc4ccco4)c(=N)c3c2-c2ccc(OC)cc2)cc1 | -49.4%
CCCOc1cccc(C2C(C(=O)c3ccc(C)o3)=C(O)C(=O)N2c2nc(C)c(C(C)=O)s2)c1 (centres unmarked) | 9.66%
COc1ccc(N(Cc2ccccc2)S(=O)(=O)c2cc(C(=O)O)ccc2Cl)cc1 | 5.3%
CC(=O)c1cccc(NC(=O)CCCNC(=O)c2ccc(Cl)cc2)c1 | 2.99%
Cc1ccc(S(=O)(=O)Nc2cccc(C(=O)NCCCN3CCOCC3)c2)cc1F | -10.2%
Cc1ccc(S(=O)(=O)NCc2ccc(C(=O)N3CCN(c4ccc([N+](=O)[O-])cc4)CC3)cc2)cc1 | -70.7%
CC(=O)N1c2ccc(S(=O)(=O)NCC3CCC(C(=O)N4CCCCC4)CC3)cc2CC1C (centres unmarked) | 12.2%
COc1cc([N+](=O)[O-])ccc1NC(=O)CN(C)C | -15.9%
Cc1ccc(NC(=O)OCc2cncs2)cc1 | 2.29%
O=C(COC(=O)C1CCN(C(=O)c2ccc(Cl)cc2)CC1)c1ccco1 | -26.2%
COc1cccc(CN2CCN(Cc3ccc4c(NC(C)=O)cccc4n3)CC2CCO)c1 (centres unmarked) | 5.13%
NC(Cc1ccc(O)c([N+](=O)[O-])c1)C(=O)O (centres unmarked) | 15.2%
COC(=O)c1ccccc1NC(=O)CN1CCC(n2nnc3cc(F)ccc32)CC1 | -14.3%
O=C(c1cc(-c2ccc(Cl)cc2)nc2ccccc12)N1CCOCC1 | -68.8%
COc1ccc(CN(C)C(=O)COC(=O)c2ccc3c(c2)OCO3)cc1OC | -3.84%
CN(C)CCCNc1nc(-c2ccc(Cl)cc2)nc2ccccc12 | -35.5%
CCOC(=O)N1CCC(N2Cc3cccc(C(=O)Nc4ccc(F)cc4)c3C2=O)CC1 | -55.3%

— PMC4336329 (PLoS ONE, 2015)
